In test [1] the test system is Staphylococcus aureus. As to conditions: Concentration 32 ug.mL-1; ASSAY_TEST Inhibition of Bacterial Growth; detection method Absorption (OD600); MEDIA CAMHB; plate type 384well; NBS; CORNING #3640; time 18 hr.
The subject of test [2] is Escherichia coli. As to conditions: Concentration 32 ug.mL-1; ASSAY_TEST Inhibition of Bacterial Growth; detection method Absorption (OD600); MEDIA CAMHB; plate type 384well; NBS; CORNING #3640; time 18 hr.

Potency and affinity values are given separately.

A word on the Inhibition: it is the change of the read-out against control, counted positive when it falls.

Take `ClCCC1CCN(Cc2ccccc2)CC1`: the Inhibition was determined as 26.32% in test [1] and 16.74% in test [2].
Turning to `CCOC(=O)C1=C(C)OC(N)=C(C#N)C1c1ccc(OC)cc1` (stereo not given), the Inhibition in test [1] was 9.52%; in test [2], -2.05%.
In the case of `Cc1ccc(C(O)SNNc2ncnc3c2cnn3-c2ccccc2)cc1` (stereo not given), the Inhibition in test [1] worked out at 13.51%; in test [2] it was 11.76%.
On to `O=C(N/N=C/Cc1ccccc1)c1cc2ccccc2n1Cc1ccccc1`, for which the Inhibition in test [1] turned out to be 8.78%; in test [2], 7.44%.
Take `Cn1c(CNNC(=O)Cc2cccc3ccccc23)cc2ccccc21`: the values for the Inhibition in test [1] and in test [2] were -5.85% and -4.9%, respectively.
Taken in the same sequence, the figures for `C=C1CN(C)c2c(C#N)c(-c3ccccc3)c(C#N)c(=N)n21` were 11.22% and -20.05%.
For `Cc1ccc(/C=N/NC(=O)c2c[nH]c3ccccc23)cc1`, the Inhibition stood at 6.96% in test [1] and 7.51% in test [2].
The corresponding values for `C#CCN(C)c1nc(NCCC2CCN(Cc3ccccc3)CC2)c(C#N)cc1C#N.Cl` are 16.92% and -3.04%.
Consider `CCOC(=O)N/N=C/c1ccccc1`, for which the values for the Inhibition in test [1] and in test [2] were -2.34% and -1.06%, respectively.
Taken in the same sequence, the figures for `N#Cc1cc(C#N)c(N2CCCC2)nc1N1CCCC1` were 17.61% and 8.77%.
Take `CN(C)c1nc(N)c(C#N)cc1C#N`: the Inhibition was determined as 20.41% in test [1] and 5.07% in test [2].
Taken in the same sequence, the figures for `O=C1OC(c2ccccc2)=NC1=Cc1ccc([N+](=O)[O-])cc1` were 5.7% and 7.71%.
The corresponding values for `COc1ccc2c(c1)cc(/C=C/[N+](=O)[O-])n2C` are 10.15% and 1.2%.
Taken in the same sequence, the figures for `CCOC(=O)c1cc2c(N)c3c(nc2nc1C)CCCC3` were 8.67% and -8.78%.
Regarding `NNC(=O)c1cc2ccccc2n1Cc1ccccc1`, the Inhibition in test [1] is listed as -21.85%; in test [2] it was -14.39%.

For the origin of these results see ChEMBL document CHEMBL4513135, “CO-ADD screening of IQOG CSIS (Spain) compounds”.
